Screens: PubChem, National Center for Advancing Translational Sciences (NCATS)
Compounds with a hit are over-represented: about 8% of the library has one in this group of screens.
KB-V1 cytotox: qHTS assay for MDR1-selective chemotherapeutics: Primary screen using the drug-selected MDR subline cells KB-V1; KB-V1 MDR cells viability, CellTiter-Glo, 72 h; Potency, µM (highest dose often 46.1 µM), hits mostly cytotoxic; hit rate 3.4% among 400,000; AID 1347076, 2019; further: on the % scale 0 is the no-effect control and ±100 the full control effect; nearly all actives have a fitted effect of over 60% in size
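Drug-selected KB-V1 cells, grown in DMEM lacking phenol red with 10% FBS, receive compound titrations; after three days at 37 degrees C, surviving cell ATP is quantified by CellTiter-Glo luminescence and responses normalized and curve-fitted.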
KB-3-1 tox: qHTS assay for MDR1-selective chemotherapeutics: Primary screen using the parental adenocarcinoma cell KB-3-1. KB-3-1 viability, CellTiter-Glo ATP luminescence, 72 h. Potency, µM (highest dose often 46.1 µM), most hits filed as cytotoxic. hit rate 1.4% among 400,000. AID 1347075, 2019; further: on the % scale 0 is the no-effect control and ±100 the full control effect; nearly all actives have a fitted effect of over 60% in size
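72 h, 37 °C compound treatment of KB-3-1 parental cells; CellTiter-Glo added, 10 min, luminescence read. Data corrected against DMSO-only plates and normalized before curve fitting.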
HT1080NT lethal: qHTS for induction of synthetic lethality in tumor cells producing 2HG: qHTS for the HT-1080-NT fibrosarcoma cell line. hit rate 1.6% among 360,000. Potency, µM (doses to about 46.1 µM), inactives show at the top dose activity, negative = less viability, hits mostly cytotoxic. HT-1080-NT fibrosarcoma viability, CellTiter-Glo ATP luminescence, 48 h;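 further: NT is the 2HG producing partner of a matched IDH1 knockdown line; 0% = DMSO-treated cells and -100% = media-only wells without cells; nearly all actives have a fitted effect of over 55% in size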
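Toxicity toward the 2HG-producing NT line was scored as %Activity, normalised to DMSO and no-cell wells, from CellTiter-Glo luminescence after 48 hours' treatment.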
MCF10A rerep: A quantitative high throughput screen for small molecules that induce DNA re-replication in MCF 10a normal breast cells. MCF 10A DNA re-replication, Hoechst nuclear intensity, 48 h. Potency, µM (series often up to 46.1 µM), for the others: at the top dose activity, positive = re-replication, usual class: activators. hit rate 2.9% among 350,000. AID 624296, 2012; further: % of control where 0% means no effect; nearly all actives have a fitted effect of over 50% in size
HT1080 IDH1KD tx: qHTS for induction of synthetic lethality in tumor cells producing 2HG: qHTS for the HT-1080-IDH1KD cell line; HT-1080 IDH1 knockdown viability, ATP luminescence, 48 h; Potency, µM (titrated, usually from 46.1 µM), for inactives: at the top dose activity, negative = toxicity, usual class: cytotoxic; hit rate 2% among 360,000; AID 686971, 2013;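 further: 0% = DMSO wells and -100% = cell-free medium wells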
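IDH1KD HT-1080 cells, 750/well, RPMI + 5% FBS; compound pinned after 2 h settling; 48 h, 37 °C; CellTiter-Glo luminescence; % activity normalised to DMSO and no-cell wells; curves fitted, classed by r2 and efficacy.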
SW480 rereplic: A quantitative high throughput screen for small molecules that induce DNA re-replication in SW480 colon adenocarcinoma cells. Potency, µM (highest dose often 46.1 µM), without a hit: at the top dose re-replication activation, actives largely listed as activators. AID 624297, 2012. hit rate 1.8% among 340,000. SW480 DNA re-replication, Hoechst DNA content imaging, 48 h; further: % of control where 0% means no effect; nearly all actives have a fitted effect of over 55% in size
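Cells (250 per well) received 23 nL compound or DMSO by pin tool and were kept 48 hr at 37 C, 5% CO2. Nuclei were then stained with Hoechst for 40 min and scanned for DNA content.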
The depositor's hits bear a star; i = inactive; ? = inconclusive; / = no result given; ! = a repeat was not active. The call rests on the fitted dose curve; in most records, active means well fitted curve in the direction sought with a large enough effect; inconclusive means small, poorly fitted or top-dose-only effect, or another doubt; inactive means no such curve, though single readings can be large; an effect the other way counts as inactive or inconclusive. Potency means the concentration at half of the fitted maximal effect.

SMILES	KB-V1 cytotox	KB-3-1 tox	HT1080NT lethal	MCF10A rerep	HT1080 IDH1KD tx	SW480 rereplic
CCCCCN1C(C(=O)c2ccccc2)=C(NC(=O)c2ccc(C)cc2)c2ccccc2S1(=O)=O	i	?	/	/	/	/
COc1ccc(NS(=O)(=O)c2cc(NC(=O)c3ccco3)ccc2N2CCCCC2)cc1	i	21µM*	-25%	?	?	?
CC/C(=C(\c1ccccc1)c1ccc(OCCN(C)C)cc1)c1ccccc1	?	i	16µM*	?	?	1.3µM*!
CCCCCc1ccc(-c2cn(Cc3ccc(C(=O)c4ccccc4)cc3)nn2)cc1	7.3µM*!	7.3µM*!	-3%	?	-9%	-2%
C=CCOc1c(Br)cc(/C=C2\SC(=Nc3ccccc3)NC2=O)cc1OC	i	i	-17%	?	-24%	19%
O=C1N=c2ccccc2=C1c1sc(=S)n(Cc2ccccc2Cl)c1O	?	?	12%	1%	4%	16µM*
CCc1ccccc1NC(=S)NC1CC2CCCC(C1)N2Cc1cccs1 (stereo not given)	?	i	?	0%	?	-7%
CN1CCN(C(=O)/C=C/c2cn(-c3ccccc3)nc2-c2ccc3c(c2)OCCO3)CC1	i	i	23µM*	?	23µM*	?
O=C(CCl)N(c1ccccc1)C1CCCCC1	?	i	5.2µM*	21%	3.3µM*	?
CCCCCCCCN1C(=O)[C@H](CC(=O)NCc2cccc(C(F)(F)F)c2)C[C@@]2(C(=O)OC)CC(C)(C)CC=C12	23µM*	?	?	/	?	/
Cc1ccc(C(C(=O)NCC2CCCO2)N(Cc2ccccc2)C(=O)c2ccc(-c3ccccc3)[nH]2)o1 (stereo not given)	i	i	-27%	?	?	?
CC1CCN(S(=O)(=O)c2ccc3c(c2)N(CC(=O)NCCN(C)C)C(=O)CS3)CC1	?	i	/	/	/	/
COc1ccc(NC(=O)C(=O)N/N=C\c2ccc(CNC(=O)C(=O)Nc3ccc(C)c(C)c3)o2)c(OC)c1	?	13µM*	-5%	?	3%	2.9µM*
CCN(C[C@H]1N[C@@](C)(C(=O)OC)[C@H]2C(=O)N(Cc3ccccc3)C(=O)[C@@H]12)C(=O)C1CCCCC1	i	i	2%	-5%	0%	1.5µM*
Cc1cc(C)c(CN2C(=O)c3ccccc3S(=O)(=O)c3ccc(C(=O)OCC4CCCO4)cc32)c(C)c1 (stereo not given)	i	i	/	/	/	/
COc1cc(Br)ccc1C1C(C(=O)Nc2ccc(C)cc2C)=C(C)Nc2nnnn21 (stereo not given)	i	i	/	/	/	/
c1ccc2c(-c3nc4ccccc4[nH]3)cccc2c1	4.6µM*	21µM*	?	/	18µM*	/
C=CCNc1ncnc2c1[nH]c1ccc(Cl)cc12	?	8.2µM*	-1%	20%	-27%	1%
Cn1nc(N)c2c(-c3ccccc3)c(C#N)c(N)nc21	i	i	0%	2%	1%	-3%
Cc1cc(Br)ccc1NC(=O)c1cc2c(=O)n(C)c3cc(Cl)ccc3c2s1	i	i	/	/	/	/
COC(=O)C1=C(C)NC(=S)NC1c1ccc(-c2ccccc2C(=O)OC)o1 (stereo not given)	?	i	-3%	?	-10%	7%
CCN1C(=O)c2cccc3c(NC(=O)c4ccc5c(c4)OCCO5)ccc1c23	i	?	-9%	26µM*	6%	?
COc1ccc(C(=O)N2CCN(c3nc4c(C)c(Cl)ccc4s3)CC2)c(OC)c1	i	i	/	/	/	/
Cc1cccc(OCc2nnc(SCc3cc(=O)[nH]c4ccccc34)n2-c2ccccc2)c1	18µM*	i	2%	0%	-15%	-75%
O=C(CCCOc1ccccc1)Nc1ccc(Cl)c(S(=O)(=O)N2CCOCC2)c1	?	?	-11%	6%	-13%	-9%
SMILES	KB-V1 cytotox	KB-3-1 tox	HT1080NT lethal	MCF10A rerep	HT1080 IDH1KD tx	SW480 rereplic
O=C(c1ccccc1C(=O)N1CCN(c2ccccc2)CC1)N1CCN(c2ccccc2)CC1	i	i	18%	1%	3%	-8%
CCN1CCCC1CN(Cc1cc2ccc(C)cc2[nH]c1=O)C(=S)Nc1ccccc1C(=O)OC (stereo not given)	i	i	?	?	?	?
COc1ccc(N2CCN(c3ncnc4c3[nH]c3ccccc34)CC2)cc1	i	i	-9%	6%	-12%	-1%
CCOc1ccc2nc(N/C(N)=N/C(=S)Nc3ccc(OC)cc3)nc(C)c2c1	i	i	-3%	?	-5%	10%
O=C(Nc1nc2ccccc2s1)c1ccccc1[N+](=O)[O-]	i	i	-15%	0.73µM*	-5%	-24%
COc1cccc(-n2nnnc2SCC(=O)Nc2ccccc2OC)c1	i	i	7%	4%	1%	-16%
C#CCNC(=O)C1=C[C@H](c2ccc(C(F)(F)F)cc2)C[C@H](OCc2ccc(CO)cc2)O1	i	i	1%	4.1µM*	5%	?
COCCN=c1scc(-c2ccc3c(c2)NC(=O)CO3)n1/N=C(\C)c1ccc(O)cc1	i	?	?	?	?	?
Cn1nc(-c2ccc(N3CCCCC3)c(NC(=O)c3ccco3)c2)c2ccccc2c1=O	?	8.2µM*	12%	?	14%	-3%
CC(=O)Nc1cccc(-c2cnc(NC(C)=O)cn2)c1	i	18µM*	-10%	/	?	/
Cc1cccc(Nc2ncnc(N)c2[N+](=O)[O-])n1	i	i	13%	0%	-10%	0%
O=C(Nc1ccc2c(c1)OCCO2)C1CCN(S(=O)(=O)c2ccccc2)CC1	i	i	-15%	?	-1%	17%
CCOc1ccccc1N(CC(=O)NCCSc1ccccc1)S(=O)(=O)c1ccccc1	?	i	/	/	/	/
CCCCn1c(SCC(=O)Nc2nnc(C)s2)nc2c1c(=O)n(C)c(=O)n2C	i	i	4%	-1%	-7%	-3%
Cc1ccc(/C=C(\C#N)c2nc(-c3ccc(-c4ccccc4)cc3)cs2)cc1	?	i	/	/	/	/
CCOc1ccc(OCC)c(NC(=O)CN2CCN(c3cccc(C)c3)C(C)C2)c1 (stereo not given)	?	?	-3%	15µM*	2%	?
CCN1C(=O)c2cccc3c(S(=O)(=O)N(C)C)ccc1c23	13µM*	i	-5%	/	-16%	/
Cc1cccc(N2CCc3c2nc2ccc(Br)cc2c3N)c1	i	i	?	-5%	?	-2%
COc1ccc(-c2c3c(=O)n(C)c(=O)n(C)c3c3c(-c4ccccc4)nc4ccccc4n23)cc1	i	i	/	/	/	/
C=C(C(=O)c1ccccc1)C(C)CC(=O)c1ccccc1 (stereo not given)	i	i	-25%	?	21µM*	21µM*
